The structures appear in SMILES notation. Unmarked numbers belong to inactive results.

One test is described as follows: PSAC antagonists in infected red cells, primary screen, cell-based, P. falciparum Indochina, OD700, 2 h (AID 1155).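 Note: lysis reports solute entry through the parasite surface anion channel PSAC; channel blockers reduce lysis of infected cells.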 Particulars: P. falciparum Indochina infected erythrocytes, osmotic lysis OD700; higher = more signal, called active from +8 up or from −8 down.
Take `C=CCN1C(=O)[C@]2(O[C@H](CCO)[C@@H]([Si](C)(C)c3ccc(OC)cc3)[C@@H]2C)c2ccccc21`: the z-score was 2.43.

For `COC(=O)[C@]1(CO)N=C(c2ccc(OCCCO)cc2)O[C@@H]1c1ccccc1CN=[N+]=[N-]`, the z-score is 0.731.

On to `COc1cccc(OC)c1C(=O)O[C@H]1[C@@H]2OC(=O)[C@H](Cc3cccc(Br)c3)C/C=C/C[C@@H](Cc3cccc(Br)c3)C(=O)O[C@H]2[C@@H](OC)O[C@@H]1CO`, for which the z-score is -0.0392.

Regarding `COCCOC(=O)N1C(=O)[C@@]2(c3cc(C#CC4(O)CCCCCC4)ccc31)[C@H](C(=O)NC[C@H](O)c1ccccc1)[C@H]1C(=O)O[C@H](c3ccccc3)[C@H](c3ccccc3)N1[C@@H]2c1ccc(O)cc1`, the z-score was 1.01.

As to `O=C1C2C=CC(C(O)c3ccc([N+](=O)[O-])cc3)N(Nc3ccccc3)C2C(=O)N1c1ccccc1` (stereo not given), the z-score was 2.55.

For the molecule `C=C(CCCC)C(=O)CC[C@H](OC(C)=O)c1ccccc1OCCO`, the z-score was -0.686.

As to `C=C(COC)/C(=C/C[C@H](OC(=O)c1ccncc1)c1ccc(OCCO)cc1)c1cc(C(=O)OC)ccc1OC`, the z-score was 2.24.

Regarding `COC(=O)[C@@]1(Cc2ccc(OC)cc2)[C@@H]2[C@@H](CC(=O)[C@H]2CC(=O)C(=O)N2CCCC2)CN1C(=O)c1ccccc1`, the z-score was 0.989.

Take `CCOC(=O)C[C@H]1[C@H](OC(=O)c2ccc(-c3ccccc3)cc2)[C@@H](NC(=O)CC(C)C)c2cc(OCCCO)ccc2N1C(=O)Cc1ccc(OC)cc1`: the z-score was 0.786.

Take `C=CCN1C(=O)[C@]2(O[C@H](CCn3cc([C@H](O)c4ccccc4)nn3)[C@@H]([Si](C)(C)c3ccc(OC)cc3)[C@@H]2C)c2cc(N3C(=O)c4cccc5cccc3c45)ccc21`: the z-score was 1.59.

Another test is described as follows: osmotic lysis modulators in infected erythrocytes, primary screen, PSAC antagonist project, cell-based, P. falciparum Indochina, OD700, 3 h (AID 1156). Particulars: higher = more signal, called active from +8 up or from −8 down.
`CCCC[C@@H](O)C1=C(COC)Cn2c(=O)n(-c3ccccc3)c(=O)n2[C@H]1CO`: the z-score was -0.304.

As for `CCN(CC)c1ccc(N2CC=CC34O[C@@H]5C=CCOC(=O)[C@@H]5[C@H]3C(=O)N(CCCO)[C@@H]4C2=O)cc1` (stereo not given in full), the z-score was 0.649.

For `COCCOC(=O)N1C(=O)[C@@]2(c3cc(C#CCC(C(=O)OC)C(=O)OC)ccc31)[C@H](c1ccc(OCCO)cc1)N1[C@H](c3ccccc3)[C@H](c3ccccc3)OC(=O)[C@H]1[C@@H]2C(=O)N1CCCCCCC1`, the z-score is 1.04.

`CCOC(=O)C1=CC[C@@H](c2ccc(F)cc2)N(S(=O)(=O)c2ccc(C)cc2)[C@H]1c1ccc([N+](=O)[O-])cc1`: the z-score is -0.186.

On to `COC(=O)c1c(CC[C@@H](CO)NC(=O)N[C@@H](Cc2ccccc2)Cn2cc(-c3cncn3C)nn2)oc(C(C)=O)c1C(=O)OC`, for which the z-score was 1.29.

For `O=C(NCCO)C1=C[C@H](Oc2ccccc2I)[C@@H](O)[C@H](NCc2ccc(F)cc2)C1`, the z-score was 1.33.

Consider `CCCCN1CC=CC23O[C@@H]4/C=C\CCC(C)OC(=O)C4[C@H]2C(=O)N(C(C)CO)[C@@H]3C1=O` (stereo not given in full), for which the z-score was 1.19.

In the case of `CC(C)C[C@@H]1NC(=O)C([C@@H](C)OCc2ccccc2)NC(=O)[C@@]23C(=O)N[C@@H](Cc4ccccc4)C2[C@H](C)[C@@]2(C)O[C@H]2C3/C=C/CC/C=C/CNC1=O` (stereo not given in full), the z-score was -0.0722.

In the case of `COCCOC(=O)N1C(=O)[C@@]2(c3cc(C#CCCO)ccc31)[C@H](C(=O)N1CCc3cc(OC)c(OC)cc3C1)[C@H]1C(=O)O[C@H](c3ccccc3)[C@H](c3ccccc3)N1[C@@H]2c1ccccc1OCCO`, the z-score is 1.6.

As for `COc1ccc([Si](C)(C)[C@H]2[C@H](CC(=O)N3Cc4ccccc4C[C@H]3CO)O[C@@]3(C(=O)N(Cc4cccc(N5C(=O)c6cccc7cccc5c67)c4)c4ccccc43)[C@@H]2C)cc1`, the z-score was 1.

For `CN1C(=O)C2C(C1=O)C1C=C(c3ccc(CO)cc3)C2C(c2cccs2)N1C` (stereo not given), the z-score is 1.43.

As to `CC(C)CNC(=O)[C@@]1(C)c2ccccc2C(=O)N(Cc2cc(F)cc(C(F)(F)F)c2)[C@H]1c1ccc(CO)cc1`, the z-score was 0.33.

With `COc1ccc([Si](C)(C)[C@H]2[C@H](CCO)O[C@@]3(C(=O)N(Cc4ccc(N5CCOC5=O)cc4)c4ccccc43)[C@@H]2C)cc1`, the z-score is 1.63.

Regarding `CCCC=C(CCC)[C@@H](NC(=O)c1ccco1)c1ccc(C(=O)OC)cc1`, the z-score was 0.893.

For `CO[C@H]1O[C@H](CO)[C@@H](OC(=O)Nc2ccc(C(F)(F)F)cc2)[C@H](OC(=O)Nc2ccccc2-c2ccccc2)[C@@H]1OC(=O)Nc1ccccc1-c1ccccc1`, the z-score was 0.14.

Take `CC[C@H](C)C(=O)O[C@H]1CC[C@]2(C)C3=C(CCC2C1(C)C)[C@]1(C)CC[C@H]([C@H](C)CCCC(C)C)[C@@]1(C)CC3` (stereo not given in full): the z-score was -0.589.

Regarding `COCCn1c(C(=O)N2CCCC2)cc2c1C[C@H]1CN(C(=O)c3ccccc3)[C@@](Cc3ccccc3)(C(=O)OC)[C@@H]21`, the z-score was 1.98.

Turning to `C[C@]1(C(=O)NCC(F)(F)F)c2ccccc2C(=O)N(Cc2ccc(OC(F)(F)F)cc2)[C@H]1c1ccc(CO)cc1`, the z-score was 3.67.

`CN(C)CCCNC(=O)[C@@H]1c2ccccc2C(=O)N(C2Cc3ccccc3C2)[C@H]1c1ccc(CO)cc1`: the z-score was 1.79.

As for `Cc1c(NC(=O)/C(C#N)=C/c2ccc(Cl)cc2)c(=O)n(-c2ccccc2)n1C`, the z-score was -0.597.

Take `C=CCC(OC(C)=O)[C@@H]1[C@@H](N(Cc2ccc(-c3ccccc3)cc2)C(=O)c2cccc3ccccc23)c2cc(OCCCO)ccc2N1C(=O)c1ccc2ccccc2c1` (stereo not given in full): the z-score was -0.0836.

On to `COCCOC(=O)N1C(=O)[C@@]2(c3ccccc31)[C@H](c1ccc(OCCO)cc1)N1[C@H](c3ccccc3)[C@H](c3ccccc3)OC(=O)[C@H]1[C@@H]2C(=O)N1CCN(c2ncccn2)CC1`, for which the z-score was 1.4.

On to `C=C(/C(=C/C[C@@H](OC(C)=O)c1ccccc1OCCO)c1cc(C(=O)OC)ccc1OC)C(C)C`, for which the z-score is 1.4.

On to `CCCC[C@H]1OB(O)C[C@H]2C1=C(COC)C[C@H]1C(=O)C=CC(=O)[C@H]12`, for which the z-score is 0.224.

Turning to `COc1ccc(NC(=O)O[C@H]2[C@H](OC(=O)Nc3ccc4c(c3)OCO4)[C@H](OC(=O)Nc3ccc4c(c3)OCO4)[C@@H](OC)O[C@@H]2CO)cc1`, the z-score is 0.99.

As to `C=CCN1C(=O)[C@]2(O[C@H](CCO)[C@@H]([Si](C)(C)c3ccc(OC)cc3)[C@@H]2C)c2ccccc21`, the z-score is -2.63.

For the molecule `COC(=O)[C@]1(CO)N=C(c2ccc(OCCCO)cc2)O[C@@H]1c1ccccc1CN=[N+]=[N-]`, the z-score is 1.34.

As for `COc1cccc(OC)c1C(=O)O[C@H]1[C@@H]2OC(=O)[C@H](Cc3cccc(Br)c3)C/C=C/C[C@@H](Cc3cccc(Br)c3)C(=O)O[C@H]2[C@@H](OC)O[C@@H]1CO`, the z-score was -1.53.

For the molecule `COCCOC(=O)N1C(=O)[C@@]2(c3cc(C#CC4(O)CCCCCC4)ccc31)[C@H](C(=O)NC[C@H](O)c1ccccc1)[C@H]1C(=O)O[C@H](c3ccccc3)[C@H](c3ccccc3)N1[C@@H]2c1ccc(O)cc1`, the z-score was 0.0635.

In the case of `O=C1C2C=CC(C(O)c3ccc([N+](=O)[O-])cc3)N(Nc3ccccc3)C2C(=O)N1c1ccccc1` (stereo not given), the z-score was 2.09.

Take `C=C(CCCC)C(=O)CC[C@H](OC(C)=O)c1ccccc1OCCO`: the z-score is 2.15.

Turning to `C=C(COC)/C(=C/C[C@H](OC(=O)c1ccncc1)c1ccc(OCCO)cc1)c1cc(C(=O)OC)ccc1OC`, the z-score is 2.31.

Regarding `COC(=O)[C@@]1(Cc2ccc(OC)cc2)[C@@H]2[C@@H](CC(=O)[C@H]2CC(=O)C(=O)N2CCCC2)CN1C(=O)c1ccccc1`, the z-score is 1.07.

As for `CCOC(=O)C[C@H]1[C@H](OC(=O)c2ccc(-c3ccccc3)cc2)[C@@H](NC(=O)CC(C)C)c2cc(OCCCO)ccc2N1C(=O)Cc1ccc(OC)cc1`, the z-score was -0.348.

Turning to `C=CCN1C(=O)[C@]2(O[C@H](CCn3cc([C@H](O)c4ccccc4)nn3)[C@@H]([Si](C)(C)c3ccc(OC)cc3)[C@@H]2C)c2cc(N3C(=O)c4cccc5cccc3c45)ccc21`, the z-score is 1.97.
